The source of these data is PubChem BioAssay (NCI).

Each structure is given as a SMILES string. This is part of a sample that, as a whole, favours compounds with a hit. Of some 83,000 tested, about 20% had one in any assay.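 The test compound was applied at a single concentration to cells in 96-well plates for 48 hours, and percent growth was recorded.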 Unmarked numbers belong to inactive results. Activity calls are given as the source filed them. Rule for the calls: active = growth percent below 10; inactive = the rest.

What all share (experiment): NCI-60 one-dose screen, 48 h (100 = growth as untreated, 0 = no growth, -100 = all killed)
For one test, the system named is HCT-15 colon. The following applies: 10 µM unless noted.
The test system of another test is HT29 colon. The following applies: 10 µM unless noted.
In a further test the test system is SNB-75 CNS. The following applies: 10 µM unless noted.
Another test deals with SNB-19 CNS. The following applies: 10 µM unless noted.
Another test concerns U251 CNS. The following applies: 10 µM unless noted.
Another test relates to PC-3 prostate. Particulars: 10 µM unless noted.
The subject of the next test is SK-MEL-5 melanoma. Particulars: 10 µM unless noted.
The subject of another test is UACC-62 melanoma. The following applies: 10 µM unless noted.
Another test deals with LOX IMVI melanoma. Particulars: 10 µM unless noted.
In the next test the test system is SK-MEL-28 melanoma. Particulars: 10 µM unless noted.
In a further test the test system is SK-MEL-2 melanoma. Particulars: 10 µM unless noted.
A further test has as its system EKVX NSCLC. Particulars: 10 µM.
The subject of the next test is UO-31 renal. The following applies: 10 µM unless noted.
The subject of a further test is TK-10 renal. Particulars: 10 µM unless noted.
A further test concerns ACHN renal. Particulars: 10 µM unless noted.
Another test relates to CAKI-1 renal. Particulars: 10 µM unless noted.
In the next test the test system is A498 renal. The following applies: 10 µM unless noted.
A further test concerns CCRF-CEM leukemia. The following applies: 10 µM.
Another test concerns MOLT-4 leukemia. The following applies: 10 µM unless noted.
The test system of a further test is SN12C renal. The following applies: 10 µM unless noted.

Turning to `CC1Cc2cc(F)ccc2-n2cccc21` (centres undefined), the growth in the test on HCT-15 colon was 95%; in the test with HT29 colon, 106%; in the test with SNB-75 CNS it was 96.1%; in the test with SNB-19 CNS, 121%; in the test with U251 CNS it was 102%; with PC-3 prostate, 98.2%. In addition, the growth was 109% in the test on SK-MEL-5 melanoma; 110% with UACC-62 melanoma; 91.7% with LOX IMVI melanoma; 107% with SK-MEL-28 melanoma; 104% in the test with SK-MEL-2 melanoma; 107% with EKVX NSCLC. Besides, the growth was 99.5% with UO-31 renal; 96.5% in the test on TK-10 renal; 106% in the test with ACHN renal; 101% in the test on CAKI-1 renal; 90.7% with A498 renal; 111% with CCRF-CEM leukemia. In the test with MOLT-4 leukemia, the growth was 113%.
As for `CCCNC(=O)Oc1ccc(/C(=C(/CC)Cc2ccccc2)c2ccc(OCCN(CC)CC)cc2)cc1`, the growth with HCT-15 colon was 7.99% (active); in the test with HT29 colon, -14.8% (active); with SNB-75 CNS, 63.6%; with SNB-19 CNS, 87.7%; in the test on U251 CNS it was 45.1%; with PC-3 prostate, 60.8%. The growth is 39.8% with SK-MEL-5 melanoma; 91.7% in the test with UACC-62 melanoma; 63.9% in the test with LOX IMVI melanoma; 92.9% in the test with SK-MEL-28 melanoma; 101% with SK-MEL-2 melanoma; 79.3% in the test on EKVX NSCLC. Further, the growth was 85.8% in the test on TK-10 renal, 90.1% in the test on ACHN renal, 57.7% in the test with CCRF-CEM leukemia and 46.9% in the test on MOLT-4 leukemia.
Take `S=C(N/N=C/c1cc(Cl)cc(Cl)c1)NC12CC3CC(CC(C3)C1)C2`: the growth in the test with HCT-15 colon was 84.9%; in the test with HT29 colon, 49.9%; in the test on SNB-75 CNS, 45.6%; in the test with SNB-19 CNS, 93.6%; with U251 CNS, 40.6%; in the test with PC-3 prostate it was 75.5%. The growth with SK-MEL-5 melanoma was 97%; in the test with UACC-62 melanoma, 89.5%; with LOX IMVI melanoma, 45.1%; with SK-MEL-28 melanoma, 90.9%; in the test with SK-MEL-2 melanoma, 116%; in the test on SN12C renal, 88.6%. In addition, the growth in the test on UO-31 renal was 69%; in the test on TK-10 renal, 11.1%; in the test with ACHN renal, 4.44% (active); in the test with CAKI-1 renal, -1.81% (active); in the test on A498 renal it was 57.1%; in the test with CCRF-CEM leukemia, 50.8%. Also, in the test on MOLT-4 leukemia, the growth was 94.1%.
Regarding `Cc1sc(NC(=O)c2ccc(C(C)(C)C)cc2)c(C(=O)O)c1C`, the growth in the test with HCT-15 colon was 45.9%; with HT29 colon, 82%; in the test on SNB-75 CNS, 85.5%; in the test on SNB-19 CNS it was 51%; in the test on U251 CNS, 17%; in the test with PC-3 prostate, 53.7%. In addition, the growth was 73.3% in the test with SK-MEL-5 melanoma; 98.4% in the test on UACC-62 melanoma; 68.9% in the test on LOX IMVI melanoma; 110% in the test with SK-MEL-28 melanoma; 103% in the test on SK-MEL-2 melanoma; 51.1% with EKVX NSCLC. Moreover, the growth with UO-31 renal was 89.9%; in the test on TK-10 renal, 68.4%; in the test on ACHN renal it was 38.8%; with CAKI-1 renal it was 41.9%; in the test with A498 renal, 78.6%; in the test with CCRF-CEM leukemia, 48.7%. Also, the growth with MOLT-4 leukemia is 50.3%.
For `CC1(C)CC(=O)C2=C(C1)Oc1nc(N)c(C#N)c(N)c1C2c1ccc(F)cc1` (centres undefined), the growth was 123% with HCT-15 colon; 99.6% in the test with HT29 colon; 101% in the test on SNB-75 CNS; 113% in the test on SNB-19 CNS; 107% with U251 CNS; 113% in the test on PC-3 prostate. The growth was 91.6% with SK-MEL-5 melanoma; 85.6% in the test on UACC-62 melanoma; 96.6% with LOX IMVI melanoma; 110% in the test with SK-MEL-28 melanoma; 107% in the test with SK-MEL-2 melanoma; 97.4% with EKVX NSCLC. Further, the growth with UO-31 renal is 181%; in the test with TK-10 renal, 72.8%; in the test with ACHN renal, 107%; in the test on CAKI-1 renal it was 92.3%; with A498 renal it was 102%; in the test with CCRF-CEM leukemia, 118%. For the same compound, the growth with MOLT-4 leukemia was 74.4%.
For the compound `Oc1ccc(CN(Cc2ccc(C(F)(F)F)cc2)Cc2ccc(O)c3ncccc23)c2cccnc12`, the growth with HCT-15 colon is 20.5%; in the test with HT29 colon, 11.3%; in the test with SNB-75 CNS, 33.5%; with SNB-19 CNS, 30.8%; in the test on U251 CNS, 1.77% (active); in the test with PC-3 prostate, 12.9%. For the same compound, the growth in the test on SK-MEL-5 melanoma is -32.6% (active); in the test on UACC-62 melanoma, -21.3% (active); with LOX IMVI melanoma it was 18.7%; in the test on SK-MEL-28 melanoma it was 32.3%; with SK-MEL-2 melanoma it was 24.5%; with EKVX NSCLC, 19%. The growth is 4.59% (active) in the test on UO-31 renal; 14.7% with TK-10 renal; 9.38% (active) with ACHN renal; 5.6% (active) in the test on CAKI-1 renal; 41.6% with A498 renal; 8.17% (active) in the test on CCRF-CEM leukemia. For the same compound, the growth with MOLT-4 leukemia was 10.4%.
Regarding `O=C(NC1CCN(Cc2ccccc2)CC1)c1cc(-c2cccnc2)nc2ccc(Cl)cc12`, the growth was 9.1% (active) in the test on HCT-15 colon; 4.33% (active) in the test on HT29 colon; 95.6% with SNB-75 CNS; 91.4% in the test on SNB-19 CNS; 56.2% in the test with U251 CNS; 69.2% in the test with PC-3 prostate. Moreover, the growth was 50.2% in the test on SK-MEL-5 melanoma; 8.77% (active) in the test on UACC-62 melanoma; 45.2% in the test with LOX IMVI melanoma; 94.1% in the test on SK-MEL-28 melanoma; 100% with SK-MEL-2 melanoma; 63.1% with SN12C renal. Moreover, the growth in the test on UO-31 renal is 69.2%; with TK-10 renal it was 81.6%; with ACHN renal, 81.2%; in the test with CAKI-1 renal it was 82.6%; in the test with A498 renal it was 67.2%; in the test with CCRF-CEM leukemia, 64%. Moreover, the growth with MOLT-4 leukemia is 58.9%.
In the case of `CC(=O)OCC1O[C@@H](OC(C)=O)[C@@H](NC(=O)NS(=O)(=O)c2ccccc2)C(OC(C)=O)[C@@H]1OC(C)=O` (some centres undefined), the growth in the test on HCT-15 colon is 96.6%; in the test with HT29 colon, 111%; in the test with SNB-75 CNS it was 91.2%; in the test with SNB-19 CNS, 98.7%; in the test with U251 CNS, 106%; with PC-3 prostate it was 102%. Besides, the growth in the test on SK-MEL-5 melanoma is 102%; in the test with UACC-62 melanoma it was 101%; in the test on LOX IMVI melanoma, 99.6%; in the test on SK-MEL-28 melanoma it was 108%; in the test on SK-MEL-2 melanoma, -51.6% (active); in the test on EKVX NSCLC, 96.4%. Further, the growth in the test with UO-31 renal was 90.9%; with TK-10 renal, 98.6%; in the test with ACHN renal it was 104%; in the test with CAKI-1 renal, 94.9%; in the test on A498 renal, 71.9%; in the test with CCRF-CEM leukemia, 97%. In addition, the growth in the test on MOLT-4 leukemia is 98.6%.
